Here are results for five compounds from PubChem BioAssay (NCATS).

Inconclusive results are not listed. The source made the active and inactive calls. Unless noted, calls come from the whole dose curve; as a rule, active = well fitted curve in the direction sought with a large enough effect; inconclusive = small, poorly fitted or top-dose-only effect, or another doubt; inactive = no such curve, though single readings can be large; an effect the other way counts as inactive or inconclusive.

Assay [1] has as its target Lysosomal acid glucosylceramidase (Homo sapiens) (UniProt P04062). Kind of assay: Glucocerebrosidase-p2 (AID 348; in the data active = potency below about 10 µM; note: potency is the fitted concentration of half-maximal effect). Particulars: purified GBA, blue fluorogenic substrate, 40 min. The procedure, abridged: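 Normal human glucocerebrosidase (0.2 nM) with blue fluorogenic substrate (80 uM final) in citrate/phosphate pH 5.9 with 10mM sodium taurocholate, 0.01% tween-20; 40 min RT, NaOH/glycine stop; fluorescence Ex 365/Em 440; AC50 from a titration from 0.6 nM upwards.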

For assay [2], the target named is Cytochrome P450 1A2 (Homo sapiens) (UniProt P05177). Kind of assay: p450-cyp1a2 (AID 410; calls by dose curve; note: potency is the fitted concentration of half-maximal effect). Particulars: recombinant CYP1A2, luciferin-ME demethylation, luminescence; series mostly up to 57 µM. The procedure, abridged: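 Luminescent demethylation readout: Luciferin-ME (100uM, equal to Km) turned over by 20nM CYP1A2 for 60 min at room temperature after NADPH regeneration addition, following 10 min compound preincubation. Normalization used 57 uM furafylline as full inhibition.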
Sequence of Cytochrome P450 1A2 (Homo sapiens) (P05177 whole entry, looked up): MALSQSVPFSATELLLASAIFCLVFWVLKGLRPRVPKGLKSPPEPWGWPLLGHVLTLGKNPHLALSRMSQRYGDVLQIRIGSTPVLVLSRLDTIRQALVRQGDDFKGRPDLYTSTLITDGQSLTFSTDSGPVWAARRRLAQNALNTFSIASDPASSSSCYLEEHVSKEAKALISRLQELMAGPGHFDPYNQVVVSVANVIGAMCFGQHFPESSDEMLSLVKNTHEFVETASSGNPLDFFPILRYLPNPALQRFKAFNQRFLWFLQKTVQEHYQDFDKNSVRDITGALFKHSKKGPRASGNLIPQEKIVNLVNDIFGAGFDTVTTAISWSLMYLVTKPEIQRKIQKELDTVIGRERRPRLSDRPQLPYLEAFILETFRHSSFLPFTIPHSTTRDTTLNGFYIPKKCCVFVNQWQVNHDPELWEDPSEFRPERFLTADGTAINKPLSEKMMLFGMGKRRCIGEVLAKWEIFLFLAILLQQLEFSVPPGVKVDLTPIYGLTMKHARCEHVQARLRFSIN

Assay [3] can be described thus: Stat Signaling Pathway (AID 446; active = well fitted curve in either direction with a large enough effect, not every such curve was filed as active;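 note: ME-180 cervical cancer cells given 40 pM IL-6 alongside compound; SIE-controlled beta-lactamase reporter measured as 460/530 nm FRET emission ratio; % is set by controls: 0 for no effect and ±100 for the full control effect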). Particulars: ME-180 SIE beta-lactamase reporter, IL-6 stimulated, 5 h; at 7.69 µM (top of the series) unless noted. The procedure, abridged: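 Normalization used AC90 stimulation (300 pM IL-6) and AC90 inhibition (125 nM pan-JAK inhibitor at 40 pM IL-6). The underlying signal is SIE-driven beta-lactamase in ME-180 cells after 5 h IL-6 exposure with compound.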

The target in assay [4] is Glucocorticoid receptor (Homo sapiens) (UniProt P04150). Kind of assay: GR-GFP Redistribution (AID 450;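 active = compounds whose dose series gives a full or clear partial fitted curve of increased nuclear translocation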; note: potency is the fitted concentration of half-maximal effect). Particulars: U2OS GR-GFP nuclear translocation, laser cytometry, 2 h.
Sequence of Glucocorticoid receptor (Homo sapiens) (P04150 whole entry, looked up, the tested form may be a part): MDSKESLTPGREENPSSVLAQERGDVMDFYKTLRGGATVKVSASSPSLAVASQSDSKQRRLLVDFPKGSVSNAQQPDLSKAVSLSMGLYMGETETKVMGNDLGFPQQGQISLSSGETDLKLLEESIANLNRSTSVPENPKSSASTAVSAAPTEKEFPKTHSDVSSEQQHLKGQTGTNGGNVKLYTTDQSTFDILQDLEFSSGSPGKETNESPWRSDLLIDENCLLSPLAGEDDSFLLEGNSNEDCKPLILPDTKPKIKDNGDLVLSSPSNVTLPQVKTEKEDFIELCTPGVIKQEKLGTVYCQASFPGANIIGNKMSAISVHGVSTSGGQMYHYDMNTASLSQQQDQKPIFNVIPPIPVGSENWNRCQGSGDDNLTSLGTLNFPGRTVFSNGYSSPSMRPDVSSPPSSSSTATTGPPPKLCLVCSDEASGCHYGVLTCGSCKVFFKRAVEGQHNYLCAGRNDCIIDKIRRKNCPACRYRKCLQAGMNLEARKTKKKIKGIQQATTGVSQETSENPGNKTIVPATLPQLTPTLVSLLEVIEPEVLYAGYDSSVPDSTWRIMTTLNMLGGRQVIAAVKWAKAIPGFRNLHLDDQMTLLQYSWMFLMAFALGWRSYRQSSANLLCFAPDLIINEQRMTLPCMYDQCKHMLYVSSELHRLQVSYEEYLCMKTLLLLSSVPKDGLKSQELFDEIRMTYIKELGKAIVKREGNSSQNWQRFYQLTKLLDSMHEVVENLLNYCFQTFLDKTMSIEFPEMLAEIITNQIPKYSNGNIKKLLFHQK
For assay [5] the target is unchanged. Kind of assay: GR-EFC Redistribution (AID 451; calls by dose curve; note: potency is the fitted concentration of half-maximal effect). To be noted: CHO-K1 GR-EFC translocation, beta-gal luminescence, 2 h. The procedure, abridged: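 CHO-K1 cells expressing nuclear EA and GR-ED fragments of b-gal; compounds titrated up to 46 uM final, 2 h at 37 C. GR nuclear translocation read as complemented b-gal luminescence after 1 h RT detection.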
Assay [6] has as its target Mitogen-activated protein kinase 10 (Mus musculus) (UniProt Q61831). Kind of assay: JNK3 AlphaScreen Assay (AID 530; active = well fitted curve in either direction with a large enough effect, not every such curve was filed as active;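 note: kinase came from lysate of stimulated human HepG2 cells; signal reports phosphorylation of biotinylated GST-cJun 1-79 at Ser73 with 10 µM ATP; % is set by controls: 0 for no effect and ±100 for the full control effect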). Particulars: JNK3 lysate, c-Jun phosphorylation; series mostly up to 57.1 µM. The procedure, abridged: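 Activity was read by AlphaScreen after JNK3-containing HepG2 lysate (cytokine pre-activated) phosphorylated biotinylated GST-cJun with 10 uM ATP at room temperature. Phospho-Ser73 cJun antibody with Protein-A acceptor beads provided detection.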
(In general: In Alpha technology, singlet oxygen from a donor bead excites a nearby acceptor bead.)

The target in assay [7] is Cytochrome P450 3A4 (Homo sapiens) (UniProt P08684). As to the kind of experiment: qHTS Assay for Activators of Cytochrome P450 3A4 (AID 885). Note: nearly all actives have a fitted effect of over 65% in size. Particulars: recombinant CYP3A4, Luciferin-PPXE luminescence, 60 min; series mostly up to 57.1 µM. The procedure, abridged: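 Human CYP3A4 dealkylates Luciferin-PPXE to luciferin, which luciferase detection converts to light. Substrate was at its KM (25uM), buffer 200mM KPO4, reaction 60 min at RT.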
Sequence of Cytochrome P450 3A4 (Homo sapiens) (P08684 whole entry, looked up): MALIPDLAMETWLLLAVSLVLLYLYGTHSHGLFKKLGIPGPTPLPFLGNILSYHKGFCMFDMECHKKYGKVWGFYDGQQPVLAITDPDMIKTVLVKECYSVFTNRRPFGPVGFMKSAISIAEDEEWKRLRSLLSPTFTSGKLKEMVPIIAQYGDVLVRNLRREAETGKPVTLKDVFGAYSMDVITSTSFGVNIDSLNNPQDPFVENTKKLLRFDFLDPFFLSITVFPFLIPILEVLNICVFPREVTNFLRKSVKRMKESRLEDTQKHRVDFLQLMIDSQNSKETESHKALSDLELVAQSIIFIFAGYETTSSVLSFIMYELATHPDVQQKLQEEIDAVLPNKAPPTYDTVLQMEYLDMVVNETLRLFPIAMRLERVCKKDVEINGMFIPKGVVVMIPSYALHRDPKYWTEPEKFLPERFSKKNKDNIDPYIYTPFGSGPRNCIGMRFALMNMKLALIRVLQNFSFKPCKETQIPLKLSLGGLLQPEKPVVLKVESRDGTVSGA

In assay [8] the target is Cytochrome P450 2C19 (Homo sapiens) (UniProt P33261). Kind of assay: qHTS Assay for Inhibitors and Substrates of Cytochrome P450 2C19 (AID 899). Note: potency is the fitted concentration of half-maximal effect; nearly all actives have a fitted effect of over 60% in size. Particulars: recombinant CYP2C19, luciferin-H EGE luminescence; series mostly up to 57.1 µM. The procedure, abridged:
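Luminescent read-out of luciferin formed from Luciferin-H EGE (10uM, equal to KM). Enzyme 5nM in 50mM KPO4; compound added, 10 min at 37C, then NADPH regenerating system for 60 min at 37C. Full inhibition defined by 57uM ketoconazole.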
(In general: In qHTS, concentration-response curves come from the screen itself.)

A short description of assay [9]: qHTS Assay for Lipid Storage Modulators (AID 1519; calls by dose curve). To be noted: Drosophila S3 cells, BODIPY lipid droplet/cell ratio, laser cytometry, cells loaded with oleic acid. The procedure, abridged: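 Cells seeded at 5,000 per well were treated with compounds over a concentration series and loaded with oleic acid (400 uM, as added). Lipid droplet fluorescence (488 nm excitation, 500-530 nm channel) was read by laser-scanning cytometry and normalized to 20 uM Triacsin C.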

The target of assay [10] is Dual specificity protein kinase CLK4 (Homo sapiens) (UniProt Q9HAZ1). Kind of assay: qHTS Assay for Inhibitors of CDC-like Kinase 4 (ADP-FP Assay) (AID 1795).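 Note: recombinant human CLK4 phosphorylating RS repeat peptide at 1 µM ATP; % is set by controls: 0 for no effect and ±100 for the full control effect; nearly all actives have a fitted effect of over 60% in size.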 Particulars: Transcreener ADP fluorescence polarization; series mostly up to 50 µM. The procedure, abridged:
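Recombinant Clk4 (6.25 nM) phosphorylated 100 uM RS repeat peptide with 1 uM ATP in 25 mM Tris pH 7.5, 10 mM MgCl2, 0.5 mM EGTA, 2.5 mM DTT, 0.01% Triton X-100 for 1 h. ADP was detected by Transcreener ADP2 competitive fluorescence polarization after 30 min at room temperature.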

Assay [11] addresses Ubiquitin carboxyl-terminal hydrolase 1 (Homo sapiens) (UniProt O94782). Kind of assay: Inhibitors of USP1/UAF1: Pilot qHTS (AID 504865). Note: nearly all actives have a fitted effect of over 35% in size. Note: potency is the fitted concentration of half-maximal effect. Particulars: purified USP1/UAF1, Ub-rhodamine cleavage fluorescence; series mostly up to 54.9 µM. The procedure, abridged: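 USP1/UAF1 complex at 1 nM preincubated 15 min at room temperature with compound, then Ub-Rho substrate added at 150 nM final. Fluorescence (480/540 nm) read kinetically in 50 mM HEPES pH 7.8, 0.5 mM EDTA, 1 mM TCEP, 0.1 mg/ml BSA, 0.01% Tween-20.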

The nature of assay [12]: AP1 Signaling Pathway (AID 357; active = well fitted curve in either direction with a large enough effect, not every such curve was filed as active;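 note: ME-180 reporter cells stimulated with EGF at its EC50 level; % is set by controls: 0 for no effect and ±100 for the full control effect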). To be noted: ME-180 (cervical carcinoma) AP-1-bla reporter, EGF-induced, beta-lactamase ratio, 5 h; at 7.69 µM (top of the series) unless noted. The procedure, abridged: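 First, ME-180 AP-1-bla cells were cultured overnight at 37 °C in low-serum Opti-MEM. Next, titrated compounds with EC50 EGF were incubated 5 hours. Finally, CCF4 was added for 2.5 hours and the 460/530 nm ratio recorded.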

Assay [13] can be described thus: NFAT Signaling Pathway (AID 444; active = well fitted curve in either direction with a large enough effect, not every such curve was filed as active;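 note: carbachol stimulus at about its EC50 of 1 µM final; % is set by controls: 0 for no effect and ±100 for the full control effect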). To be noted: Jurkat NFAT-bla M1, carbachol, beta-lactamase ratio, 5 h; at 7.69 µM (top of the series) unless noted. The procedure, abridged: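 Jurkat cells with NFAT-driven β-lactamase reporter and co-expressed M1 receptor, stimulated with carbachol (final 1 uM, ~EC50), compound titration, 5 h at 37 °C. CCF4 loaded 1 h at RT; 460/530 nm ratio gave %activity and AC50.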

In assay [14] the target is 3',5'-cyclic-AMP phosphodiesterase 4B (Homo sapiens) (UniProt Q07343). As to the kind of experiment: qHTS Assay for Inhibitors of PDE-IV (AID 607; active = well fitted activation curve with a large enough effect in the main read-out, with a control signal flat, not every such curve was filed as active; note: % of control where 0% means no effect). To be noted: HEK293 ACTOne CNG channel cells, membrane potential fluorescence; series mostly up to 22.9 µM. The procedure, abridged: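 HEK293 ACTOne cells with CNG channel (1000/well), endogenous PDE4; membrane potential dye, compounds up to 22.9 uM final. Fluorescence Ex 535/Em 590; RO 20-1724 (100 uM final) as reference.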
Sequence of 3',5'-cyclic-AMP phosphodiesterase 4B (Homo sapiens) (Q07343 whole entry, looked up): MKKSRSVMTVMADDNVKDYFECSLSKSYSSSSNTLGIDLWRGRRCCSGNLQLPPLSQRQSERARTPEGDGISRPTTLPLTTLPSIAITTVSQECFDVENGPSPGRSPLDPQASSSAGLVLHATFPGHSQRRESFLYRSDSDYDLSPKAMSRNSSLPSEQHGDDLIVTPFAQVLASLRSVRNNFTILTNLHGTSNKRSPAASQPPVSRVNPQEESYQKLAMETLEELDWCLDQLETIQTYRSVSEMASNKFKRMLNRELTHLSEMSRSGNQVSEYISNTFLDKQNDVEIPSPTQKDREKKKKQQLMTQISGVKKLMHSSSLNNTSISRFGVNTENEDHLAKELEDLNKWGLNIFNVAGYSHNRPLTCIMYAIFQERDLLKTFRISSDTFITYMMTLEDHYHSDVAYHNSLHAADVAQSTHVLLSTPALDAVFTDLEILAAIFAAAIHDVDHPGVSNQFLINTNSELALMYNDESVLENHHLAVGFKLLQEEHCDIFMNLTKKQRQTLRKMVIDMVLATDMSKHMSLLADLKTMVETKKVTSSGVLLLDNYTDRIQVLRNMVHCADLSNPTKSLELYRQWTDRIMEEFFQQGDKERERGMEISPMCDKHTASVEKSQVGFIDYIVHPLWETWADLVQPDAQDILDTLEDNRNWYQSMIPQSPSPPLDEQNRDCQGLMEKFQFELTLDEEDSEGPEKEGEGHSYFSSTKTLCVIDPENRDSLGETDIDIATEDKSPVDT

The target in assay [15] is Cytochrome P450 3A4 (Homo sapiens) (UniProt P08684). Kind of assay: qHTS Assay for Inhibitors and Substrates of Cytochrome P450 3A4 (AID 884). Note: % is set by controls: 0 for no effect and ±100 for the full control effect; nearly all actives have a fitted effect of over 50% in size. To be noted: recombinant CYP3A4, Luciferin-PPXE luminescence; series mostly up to 57.1 µM. The procedure, abridged: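 Luminescent readout of luciferin produced by CYP3A4 (20 nM) dealkylation of Luciferin-PPXE, 25 uM (its KM). NADPH-driven reaction ran 60 min at RT after 10 min compound preincubation; data scaled to 57 uM ketoconazole as 100% inhibition.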

Assay [16] is described as follows: Confirmation and Secondary Assay for Modulators of Hemoglobin Beta Chain Splicing at IVS2 654 locus (AID 910).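 Note: HeLa cells stably carrying EGFP split by mutant beta-globin IVS2-654 intron; % of control where 0% means no effect.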 To be noted: HeLa EGFP-654 splicing reporter, GFP fluorescence, 48 h; series mostly up to 38.3 µM. The procedure, abridged:
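HeLa cells stably expressing EGFP interrupted by β-globin IVS2-654 intron, seeded overnight in Opti-MEM/2% FCS, then treated 2 days at 37 °C. Restored splicing read as total peak GFP intensity per well by laser scanning cytometry (488 nm excitation, 500–520 nm emission); 500 nM antisense PNA as control.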

A short description of assay [17]: Confirmation and Secondary Assay for Modulators of Hemoglobin Beta Chain Splicing at IVS2 705 locus (AID 930).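 Note: HeLa cells stably expressing the EGFP-705 splicing reporter; % of control where 0% means no effect.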 Particulars: HeLa EGFP-705 splicing reporter, GFP fluorescence, 48 h; series mostly up to 38.3 µM. The procedure, abridged:
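HeLa cells stably carrying EGFP interrupted by mutant beta-globin IVS2-705 intron (CMV-driven) were seeded at 500 cells/well, treated next day with compound for 2 days at 37C; corrected splicing restores EGFP, read as total peak GFP intensity per well.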

Where [18] appears, read: measured here: cell count channel max response.
[19] abbreviates: measured here: lipid channel max response.

Sequence of Ubiquitin carboxyl-terminal hydrolase 1 (Homo sapiens) (O94782 whole entry, looked up): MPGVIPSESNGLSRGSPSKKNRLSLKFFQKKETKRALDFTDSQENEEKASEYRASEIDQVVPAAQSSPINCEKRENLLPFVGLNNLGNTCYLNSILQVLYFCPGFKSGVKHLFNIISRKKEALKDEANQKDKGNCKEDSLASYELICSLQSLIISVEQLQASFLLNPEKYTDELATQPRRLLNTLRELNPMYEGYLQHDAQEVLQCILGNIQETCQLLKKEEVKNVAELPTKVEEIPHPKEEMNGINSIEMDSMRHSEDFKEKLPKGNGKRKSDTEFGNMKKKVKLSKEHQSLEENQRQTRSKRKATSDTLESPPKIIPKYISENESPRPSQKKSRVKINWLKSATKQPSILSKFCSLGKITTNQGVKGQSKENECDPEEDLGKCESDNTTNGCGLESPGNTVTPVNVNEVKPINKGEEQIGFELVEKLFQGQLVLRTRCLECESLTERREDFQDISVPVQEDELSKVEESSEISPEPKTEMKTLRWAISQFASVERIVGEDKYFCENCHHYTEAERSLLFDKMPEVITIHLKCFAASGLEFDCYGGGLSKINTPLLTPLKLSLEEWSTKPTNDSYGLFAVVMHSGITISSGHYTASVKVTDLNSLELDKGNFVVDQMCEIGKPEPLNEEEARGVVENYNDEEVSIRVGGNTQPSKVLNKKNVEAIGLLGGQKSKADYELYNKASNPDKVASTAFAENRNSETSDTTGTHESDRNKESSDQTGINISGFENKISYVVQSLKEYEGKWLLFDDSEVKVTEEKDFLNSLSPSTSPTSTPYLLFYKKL
Sequence of Dual specificity protein kinase CLK4 (Homo sapiens) (Q9HAZ1 whole entry, looked up): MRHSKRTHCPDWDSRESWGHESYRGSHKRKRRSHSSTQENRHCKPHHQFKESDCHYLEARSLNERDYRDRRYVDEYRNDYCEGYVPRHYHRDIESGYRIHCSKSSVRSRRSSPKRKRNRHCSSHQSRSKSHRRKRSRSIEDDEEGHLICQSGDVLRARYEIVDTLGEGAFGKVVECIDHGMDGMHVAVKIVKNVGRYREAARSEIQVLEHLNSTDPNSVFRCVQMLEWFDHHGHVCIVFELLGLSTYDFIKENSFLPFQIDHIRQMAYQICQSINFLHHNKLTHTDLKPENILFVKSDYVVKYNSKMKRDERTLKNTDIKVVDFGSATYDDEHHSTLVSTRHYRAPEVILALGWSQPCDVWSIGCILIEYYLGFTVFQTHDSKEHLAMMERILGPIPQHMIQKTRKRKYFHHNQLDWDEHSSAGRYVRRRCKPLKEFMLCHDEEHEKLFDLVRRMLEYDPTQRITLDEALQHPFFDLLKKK
Sequence of Lysosomal acid glucosylceramidase (Homo sapiens) (P04062 whole entry, looked up): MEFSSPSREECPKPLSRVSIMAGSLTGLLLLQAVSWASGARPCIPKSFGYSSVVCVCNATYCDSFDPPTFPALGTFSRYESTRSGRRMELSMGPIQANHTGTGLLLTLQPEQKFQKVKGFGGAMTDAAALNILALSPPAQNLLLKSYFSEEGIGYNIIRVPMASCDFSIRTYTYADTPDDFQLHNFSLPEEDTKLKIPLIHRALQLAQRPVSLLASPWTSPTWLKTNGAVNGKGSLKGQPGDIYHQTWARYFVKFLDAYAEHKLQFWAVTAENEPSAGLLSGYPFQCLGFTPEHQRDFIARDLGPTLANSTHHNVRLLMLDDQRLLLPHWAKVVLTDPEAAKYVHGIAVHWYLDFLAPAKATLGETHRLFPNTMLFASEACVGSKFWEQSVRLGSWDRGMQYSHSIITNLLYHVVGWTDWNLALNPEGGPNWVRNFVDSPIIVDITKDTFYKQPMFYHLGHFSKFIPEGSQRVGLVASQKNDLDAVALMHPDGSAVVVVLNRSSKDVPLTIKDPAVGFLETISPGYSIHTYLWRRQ
Sequence of Cytochrome P450 2C19 (Homo sapiens) (P33261 whole entry, looked up): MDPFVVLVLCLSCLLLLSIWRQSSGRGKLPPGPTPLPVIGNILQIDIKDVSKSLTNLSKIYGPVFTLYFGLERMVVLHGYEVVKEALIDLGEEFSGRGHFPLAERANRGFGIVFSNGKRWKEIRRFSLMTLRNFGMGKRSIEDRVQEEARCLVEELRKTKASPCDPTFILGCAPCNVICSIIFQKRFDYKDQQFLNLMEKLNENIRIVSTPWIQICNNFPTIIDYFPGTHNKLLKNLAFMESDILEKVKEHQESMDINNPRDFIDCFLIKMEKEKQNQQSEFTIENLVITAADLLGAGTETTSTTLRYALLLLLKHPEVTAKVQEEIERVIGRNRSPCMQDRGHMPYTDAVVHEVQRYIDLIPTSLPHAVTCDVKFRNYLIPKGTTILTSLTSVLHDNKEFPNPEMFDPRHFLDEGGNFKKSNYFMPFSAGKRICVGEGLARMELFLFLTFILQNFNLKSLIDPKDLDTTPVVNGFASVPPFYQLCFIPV

With `FC(F)(F)c1ccccc1-c1ccc2ncnc(N3CCOCC3)c2c1`, the Potency is > 11.4 µM (inactive) in assay [1]; 0.251 µM (active) in assay [2]; > 46 µM (inactive) in assay [4]; > 46 µM (inactive) in assay [5]; 0.631 µM (active) in assay [8]. In [3], the activity, negative = inhibition was 4.75% (inactive). Moreover, the Potency result in [6], in [7], in assay [10] and in [11] was “inactive” in each case. Further, the activity change, negative = inhibition in [9] (at 57.5 µM (top of the series)) was 5.7% (inactive). Further, the max response in assay [9] (setting [18]) is 20.5%; in [9] (setting [19]) it was 23.6%.
As for `COc1cccc(Cn2c(=O)c(C)nc3cnc(Nc4cccc(OC)c4)nc32)c1`, the Potency is > 11.4 µM (inactive) in [1], > 9.22 µM (inactive) in [4] and > 46 µM (inactive) in assay [5]. Also, the activity change, negative = inhibition was -28.7% (inactive) in assay [12], 19% (inactive) in assay [13] and -5.29% (inactive) in assay [9] (at 57.5 µM (top of the series)). The activity, negative = inhibition in assay [3] was -18.7% (inactive). Also, the Potency result in assay [6], in assay [10] and in [11] was “inactive” throughout. In addition, the figures for the max response in assay [9] (setting [18]) and in assay [9] (setting [19]) were 11.9% and 6.74%, respectively.
As to `CC12CC[C@@H]3c4ccc(OS(=O)(=O)O)cc4CC[C@H]3C1CCC2=O` (stereo partly specified), the activity change, negative = inhibition is 19.9% [at 17.2 µM] (inactive) in assay [12], -17.6% [at 17.2 µM] (inactive) in [13] and -2.17% (inactive) in [9] (at 25.7 µM (top of the series)). Moreover, the activity, negative = inhibition in assay [3] was -9.95% [at 17.2 µM] (inactive). For the same compound, the Potency in [4] and in [5] was > 20.6 µM (inactive) each time. In addition, the Potency entry in [6], in assay [14] and in assay [11] was “inactive” each time. Further, the max response was -14.5% in assay [9] (setting [18]) and -17.7% in assay [9] (setting [19]).
For the compound `COS(C)(=O)=O`, the Potency result in assay [6], in [15], in assay [16] and in assay [11] was “inactive” throughout. For the same compound, the compound was called inactive in [17]. Besides, the activity change, negative = inhibition in assay [9] (at 57.5 µM (top of the series)) is 5.21% (inactive). In addition, the max response is -1.86% in [9] (setting [18]) and 4.2% in assay [9] (setting [19]).
For the compound `Oc1ccc2c(c1)OCC1(O)Cc3cc(O)c(O)cc3C21` (stereo unspecified), the Potency result in [7] and in assay [16] was “inactive” throughout. The result in [17] was inactive. In addition, the activity change, negative = inhibition in assay [9] (at 57.5 µM (top of the series)) is 11.4% (inactive). Also, the max response was -15.6% in assay [9] (setting [18]) and -7.12% in [9] (setting [19]). For the same compound, the Potency in assay [11] was 79.4 µM (active).
